# Laboratory results reported in PubChem BioAssay AID1053183 (Broad Institute, 2014).
# Measured potencies and affinities stand elsewhere. Activity calls are given as the source filed them.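 Rule for the calls: active = cytotoxic compounds with fitted half-maximal concentration at most double the highest valid dose; inconclusive = flat curve with moderate signal loss, or unreliable fit; inactive = the rest.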
# Assay: HepG2 cell viability loss – cherry-picked samples, cytotoxicity control, dose response (AID 1053183)
row,SMILES,outcome
1,C/C=C/c1ccc([C@H]2[C@@H](CO)N3C(=O)CN(Cc4ccc(F)cc4)C[C@@H]23)cc1,inactive
2,COc1cccc(-c2cccc(-c3nc(C(=O)Nc4ccc(-c5ccccc5)cc4)cc4c3[C@@H](CCO)N(S(=O)C(C)(C)C)C4)c2)c1 (stereo partly drawn),inactive
3,CNC[C@@H]1Oc2cc(C#Cc3ccccc3OC)ccc2S(=O)(=O)N([C@H](C)CO)C[C@H]1C,inactive
4,COc1ccc2c3c(n(C)c2c1)[C@@H](CO)N(CC1CC1)CC31CN(C(=O)c2ccc3c(c2)OCO3)C1,inactive
5,C[C@@H]1CN([C@@H](C)CO)C(=O)Cc2cc(NC(=O)C3CCCCC3)ccc2O[C@@H]1CN(C)Cc1ccc(Cl)c(Cl)c1,inactive
6,CN(C)C(=O)c1cccc(-c2ccc(C3[C@@H]4CN(Cc5ccccc5F)C[C@H]3N4)cc2)c1 (stereo partly drawn),inactive
7,C[C@H](CO)N1C[C@H](C)[C@@H](CN(C)Cc2ccccc2)Oc2c(NC(=O)Cc3cn(C)c4ccccc34)cccc2C1=O,inactive
8,CO[C@@H](CN(C)Cc1cc(F)ccc1F)[C@@H](C)CN(C(=O)Nc1ccc(C(F)(F)F)cc1)[C@H](C)CO,inactive
